Measurements as given in ChEMBL document CHEMBL5606458, “ASAP - ZIKV NS2B-NS3 protease fluorescence single point” (2024).
The campaign covered roughly 2,700 compounds. About 160 (5.9%) showed an effect of 50% or more. The list comes from a sample in which strong results are over-represented; it also holds similar structures and randomly drawn compounds.

Target: Nonstructural protein 3 (Zika virus) (UniProt A0A024AXB9)
Sequence (A0A024AXB9 as listed by the source): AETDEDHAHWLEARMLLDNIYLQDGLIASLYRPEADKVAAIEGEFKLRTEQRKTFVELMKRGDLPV

`COc1cc(COc2cccnc2F)nc(N2CCNCC2)n1` gave an inhibition (PRVABC59, Concentration 49.5 uM, Number of replicates 2.0, Standard deviation 3.471530038958882 %) of 9.4%, an inhibition (PRVABC59, Concentration 99.01 uM, Number of replicates 2.0, Standard deviation 1.2510762616041597 %) of 17.8% and an inhibition (PRVABC59, Concentration 198.0 uM, Number of replicates 2.0, Standard deviation 5.474495288404173 %) of 24.4%.

`CC[C@H]1CCN(c2nccn(CC)c2=O)C1` gave an inhibition (PRVABC59, Concentration 49.5 uM, Number of replicates 2.0, Standard deviation 1.4176871370399688 %) of 4.12%, an inhibition (PRVABC59, Concentration 99.01 uM, Number of replicates 2.0, Standard deviation 1.8963080974288338 %) of 10.6% and an inhibition (PRVABC59, Concentration 198.0 uM, Number of replicates 2.0, Standard deviation 0.25647537430637324 %) of 21.7%.

`CCn1ccnc(N2C[C@@H](O)[C@H](c3c[nH]c4ccccc34)C2)c1=O` gave an inhibition (PRVABC59, Concentration 49.5 uM, Number of replicates 2.0, Standard deviation 0.5666151507099095 %) of 7.52%, an inhibition (PRVABC59, Concentration 99.01 uM, Number of replicates 2.0, Standard deviation 0.06434104176194275 %) of 18.6% and an inhibition (PRVABC59, Concentration 198.0 uM, Number of replicates 2.0, Standard deviation 0.18264623400765803 %) of 34.5%.

`Nc1nc(CN2CCNCC2)nc2ccccc12` gave an inhibition (PRVABC59, Concentration 99.9 uM, Number of replicates 2.0, Standard deviation 4.738718872161362 %) of -7.53%.

Work on `c1ccc2c([C@H]3CCN(CC[C@H]4CCCO4)C3)c[nH]c2c1` yielded an inhibition (PRVABC59, Concentration 49.5 uM, Number of replicates 2.0, Standard deviation 2.014848974851422 %) of 6.42%, an inhibition (PRVABC59, Concentration 99.01 uM, Number of replicates 2.0, Standard deviation 1.491910771840746 %) of 12.4% and an inhibition (PRVABC59, Concentration 198.0 uM, Number of replicates 2.0, Standard deviation 1.9789597532326375 %) of 21.4%.

With `O=C(O)c1cccc(NC(=O)c2cccc(OCc3c(Cl)cccc3Cl)c2)c1` the inhibition (PRVABC59, Concentration 49.5 uM, Number of replicates 2.0, Standard deviation 0.05325743212794187 %) was 8.22%, the inhibition (PRVABC59, Concentration 99.01 uM, Number of replicates 2.0, Standard deviation 0.43176580313712193 %) was 15.3% and the inhibition (PRVABC59, Concentration 198.0 uM, Number of replicates 2.0, Standard deviation 0.7170736679224038 %) was 28.4%.

`NCc1ccc(C[C@H](NC(=O)c2ccccc2)C(=O)Nc2cccc(CN)c2)cc1` gave an inhibition (PRVABC59, Concentration 49.5 uM, Number of replicates 2.0, Standard deviation 1.4806761079016821 %) of 29.4%, an inhibition (PRVABC59, Concentration 99.01 uM, Number of replicates 2.0, Standard deviation 0.13484294125181392 %) of 48.1% and an inhibition (PRVABC59, Concentration 198.0 uM, Number of replicates 2.0, Standard deviation 0.4356460105984289 %) of 65.1%.

`N=C(N)NCCC[C@H](NC(=O)[C@H](Cc1ccc(CN)cc1)NC(=O)c1ccccc1)B(O)O` was tested, and the inhibition (PRVABC59, Concentration 10.0 uM, Number of replicates 3.0, Standard deviation 0.04927937550217375 %) was 100%, the inhibition (PRVABC59, Concentration 49.5 uM, Number of replicates 2.0, Standard deviation 0.010099059252786384 %) was 99.8% and the inhibition (PRVABC59, Concentration 49.5 uM, Number of replicates 2.0, Standard deviation 0.01807256864147136 %) was 99.7%. For the same compound, the inhibition (PRVABC59, Concentration 49.5 uM, Number of replicates 2.0, Standard deviation 0.060713041042124986 %) was 99.8%, the inhibition (PRVABC59, Concentration 49.5 uM, Number of replicates 2.0, Standard deviation 0.06905879139685818 %) was 99.8% and the inhibition (PRVABC59, Concentration 49.5 uM, Number of replicates 2.0, Standard deviation 0.08298276144570521 %) was 99.9%. The inhibition (PRVABC59, Concentration 49.5 uM, Number of replicates 2.0, Standard deviation 0.10271153264626066 %) was 99.3%, the inhibition (PRVABC59, Concentration 49.5 uM, Number of replicates 2.0, Standard deviation 0.1066443393745092 %) was 99.6% and the inhibition (PRVABC59, Concentration 49.95 uM, Number of replicates 2.0, Standard deviation 0.961660259200824 %) was 101%. It also gave an inhibition (PRVABC59, Concentration 99.01 uM, Number of replicates 2.0, Standard deviation 0.020192723708963373 %) of 99.9%, an inhibition (PRVABC59, Concentration 99.01 uM, Number of replicates 2.0, Standard deviation 0.05005292294196158 %) of 99.7% and an inhibition (PRVABC59, Concentration 99.01 uM, Number of replicates 2.0, Standard deviation 0.0511966198231532 %) of 99.7%. The inhibition (PRVABC59, Concentration 99.01 uM, Number of replicates 2.0, Standard deviation 0.06657179015992734 %) was 99.4%, the inhibition (PRVABC59, Concentration 99.01 uM, Number of replicates 2.0, Standard deviation 0.07055854485426984 %) was 99.9% and the inhibition (PRVABC59, Concentration 99.01 uM, Number of replicates 2.0, Standard deviation 0.0908591644954211 %) was 99.8%. For the same compound, the inhibition (PRVABC59, Concentration 99.01 uM, Number of replicates 2.0, Standard deviation 0.09853596007058937 %) was 100%, the inhibition (PRVABC59, Concentration 99.9 uM, Number of replicates 2.0, Standard deviation 0.9426813647289743 %) was 101% and the inhibition (PRVABC59, Concentration 198.0 uM, Number of replicates 2.0, Standard deviation 0.016157415845136337 %) was 99.7%. The inhibition (PRVABC59, Concentration 198.0 uM, Number of replicates 2.0, Standard deviation 0.0195885064887112 %) was 99.5%, the inhibition (PRVABC59, Concentration 198.0 uM, Number of replicates 2.0, Standard deviation 0.04517602680706901 %) was 99.6% and the inhibition (PRVABC59, Concentration 198.0 uM, Number of replicates 2.0, Standard deviation 0.06178660556739447 %) was 99.7%. For the same compound, the inhibition (PRVABC59, Concentration 198.0 uM, Number of replicates 2.0, Standard deviation 0.09594645769808005 %) was 99.7%, the inhibition (PRVABC59, Concentration 198.0 uM, Number of replicates 2.0, Standard deviation 0.10841922745899998 %) was 99.2% and the inhibition (PRVABC59, Concentration 198.0 uM, Number of replicates 2.0, Standard deviation 0.1903446087692639 %) was 99.7%.

In the case of `NCc1ccc(C[C@H](NC(=O)c2ccccc2)C(=O)N2CCCCC2)cc1`, the inhibition (PRVABC59, Concentration 49.5 uM, Number of replicates 2.0, Standard deviation 1.7023364994641166 %) is reported as 7.06%, the inhibition (PRVABC59, Concentration 99.01 uM, Number of replicates 2.0, Standard deviation 1.0175975565444826 %) is reported as 12.7% and the inhibition (PRVABC59, Concentration 198.0 uM, Number of replicates 2.0, Standard deviation 2.6267332126099125 %) is reported as 22%.

For `O=C(/C=C/c1ccccc1)C(=O)N1CCN(CCc2ccccc2)CC1`, the inhibition (PRVABC59, Concentration 49.5 uM, Number of replicates 2.0, Standard deviation 0.08274041706676757 %) was 1.32%, the inhibition (PRVABC59, Concentration 99.01 uM, Number of replicates 2.0, Standard deviation 0.30038362391023454 %) was 6.15% and the inhibition (PRVABC59, Concentration 198.0 uM, Number of replicates 2.0, Standard deviation 0.5414096494264544 %) was 13.3%. For the same compound, the inhibition (PRVABC59, Concentration 200.0 uM, Number of replicates 1.0) was 96.2%.

`Nc1ccc(/C=C/C(=O)C(=O)N2CCN(CCc3ccccc3)CC2)cc1` was tested, and the inhibition (PRVABC59, Concentration 49.5 uM, Number of replicates 2.0, Standard deviation 1.009989544626084 %) was 23.1%, the inhibition (PRVABC59, Concentration 99.01 uM, Number of replicates 2.0, Standard deviation 0.19781370467497048 %) was 38.5% and the inhibition (PRVABC59, Concentration 198.0 uM, Number of replicates 2.0, Standard deviation 0.599146111439346 %) was 56%.

Compound `O=Cc1ccc(N2CCC(C(=O)N3CCN(CCc4ccccc4)CC3)CC2)cc1` has an inhibition (PRVABC59, Concentration 50.0 uM, Number of replicates 1.0) of 37.9%.

Compound `OCCOc1cc(COc2cccnc2F)nc(N2CCNCC2)n1` has an inhibition (PRVABC59, Concentration 49.5 uM, Number of replicates 2.0, Standard deviation 1.0649598246775087 %) of 10.8%, an inhibition (PRVABC59, Concentration 99.01 uM, Number of replicates 2.0, Standard deviation 1.1158273619074888 %) of 21.6% and an inhibition (PRVABC59, Concentration 198.0 uM, Number of replicates 2.0, Standard deviation 0.21003831379185828 %) of 36.7%.

`NC(=O)c1cn(C[C@H]2CCCN2c2ccnc3ccccc23)nn1` gave an inhibition (PRVABC59, Concentration 49.5 uM, Number of replicates 2.0, Standard deviation 1.7032876695413104 %) of 13.6%, an inhibition (PRVABC59, Concentration 99.01 uM, Number of replicates 2.0, Standard deviation 1.9821170579482856 %) of 21.5% and an inhibition (PRVABC59, Concentration 198.0 uM, Number of replicates 2.0, Standard deviation 3.129764278957135 %) of 35.6%.
